Measured values as given in PubChem BioAssay (EPA / NIEHS).
Active and inactive are the calls of the source. Rule for the calls: active = hit-call score of the fitted dose curve at least 0.9, where 1 is the maximum; inactive = score below 0.9.

Key:
[1] = ATG_E_Box_CIS: Attagene CIS-FACTORIAL HepG2 Assay for human Enhancer Box (E-box) (AID 2282936); conditions: HepG2 E-box cis-reporter transcription, actives raise or lower the signal
In short: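 E-box-driven reporter transcripts measured in transiently transfected HepG2 after 24 h exposure: RNA reverse-transcribed, PCR-amplified, fluorescently labelled, digested and resolved by capillary electrophoresis. Gain or loss relative to DMSO.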

[2] = ATG_M_61_CIS: Attagene CIS-FACTORIAL HepG2 Assay for M61 Transcription Factor (Internal Marker) (AID 2282937); conditions: HepG2 Attagene CIS-FACTORIAL M61 internal marker reporter; actives raise or lower the signal
In short: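 Background-control endpoint: HepG2 cells with cis-regulated reporter constructs, 24 h exposure, reporter mRNA detected via fluorescent primer extension and capillary electrophoresis; values from bidirectional fitting with DMSO baseline.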

[3] = ATG_EGR_CIS: Attagene CIS-FACTORIAL HepG2 Assay for human Early Growth Response 1 (EGR1) (AID 2282938); conditions: HepG2 Attagene CIS-FACTORIAL EGR reporter mRNA; actives raise or lower the signal
In short: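 Endpoint derived by bidirectional fitting versus DMSO vehicle. Method: cis-promoter reporter units transfected into HepG2, 24 h dosing, RNA isolation, RT-PCR with 6-FAM primer extension and HpaI digestion, then capillary electrophoresis fluorescence detection.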

[4] = ATG_M_19_CIS: Attagene CIS-FACTORIAL HepG2 Assay for M19 Transcription Factor (Internal Marker) (AID 2282939); conditions: HepG2 Attagene CIS-FACTORIAL M19 internal marker reporter; actives raise or lower the signal
In short: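 HepG2 cells transiently transfected with cis-regulated multiplexed reporter units, dosed 24 h. Reporter mRNA quantified by RT-PCR and capillary electrophoresis; internal background marker fitted bidirectionally versus DMSO.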

[5] = ATG_ERE_CIS: Attagene CIS-FACTORIAL HepG2 Assay for Estrogen Response Element (ERE) (AID 2282940); conditions: HepG2 ERE cis-reporter, Attagene RNA transcript; actives raise or lower the signal
In short: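 HepG2 cells transiently transfected with multiplexed cis-element reporter units, measuring endogenous transcription factor activity; ERE reporter mRNA quantified after 24 h exposure by RT-PCR, fluorescent labelling, HpaI digestion and capillary electrophoresis. Bidirectional change versus DMSO.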

[6] = ATG_Ets_CIS: Attagene CIS-FACTORIAL HepG2 Assay for human Erythroblast Transformation Specific (ETS) (AID 2282941); conditions: HepG2 ETS cis-reporter transcription, actives raise or lower the signal
In short: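 RT-PCR/capillary electrophoresis fluorescence read-out of reporter mRNA; HepG2 transient multi-reporter transfection; 24 h compound exposure; gain or loss of signal fitted bidirectionally relative to DMSO.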

[7] = target: Hepatocyte nuclear factor 3-beta (Homo sapiens) (UniProt Q9Y261); assay: ATG_FoxA2_CIS: Attagene CIS-FACTORIAL HepG2 Assay for human Forkhead box A2 (FOXA2) (AID 2282942); conditions: HepG2 cis-reporter transcription factor activity, 24 h; actives raise or lower the signal
In short: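 Measured: reporter mRNA induction or loss in HepG2 transiently carrying multiple cis-regulated reporter units, 24 h after dosing. Quantified by RT-PCR plus capillary electrophoresis, normalised to DMSO.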

[8] = ATG_FoxO_CIS: Attagene CIS-FACTORIAL HepG2 Assay for human Forkhead box O (FoxO) (AID 2282943); conditions: HepG2 Attagene cis-reporter, FoxO element, mRNA; actives raise or lower the signal
In short: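 Human hepatoma HepG2 cells carry transiently introduced reporter transcription units controlled by cis promoter elements. Chemical treatment lasted 24 h, and mRNA signal was compared with DMSO.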

[9] = ATG_GATA_CIS: Attagene CIS-FACTORIAL HepG2 Assay for human GATA Binding Protein (AID 2282944); conditions: HepG2 GATA cis-element reporter, Attagene multiplex mRNA; actives raise or lower the signal
In short: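 HepG2 cells transiently transfected with multiplexed cis-element reporter units measure endogenous GATA activity; after 24 h compound exposure, reporter mRNA quantified by RT-PCR and capillary electrophoresis. Changes fitted in both directions vs DMSO.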

[10] = ATG_GLI_CIS: Attagene CIS-FACTORIAL HepG2 Assay for human Zinc Finger Protein GLI1 (AID 2282945); conditions: HepG2, Attagene cis-factorial reporter mRNA, GLI element; actives raise or lower the signal
In short: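 Bidirectional curve fits relative to DMSO, using reporter mRNA levels from RT-PCR plus capillary electrophoresis. Cells were HepG2 transiently carrying cis-regulated reporter constructs, harvested 24 h after dosing.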

[11] = target: Bile acid receptor (Homo sapiens) (UniProt Q96RI1); assay: ATG_IR1_CIS: Attagene CIS-FACTORIAL HepG2 Assay for human Nuclear Receptor Subfamily 1 Group H Member 4 (NR1H4), IR1 submotif (AID 2282946); conditions: IR1 reporter transcription, actives raise or lower the signal
In short: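 HepG2 cells transiently transfected with multiplexed cis-element reporter units read endogenous transcription factor activity. After 24 h compound exposure, reporter mRNA was quantified by RT-PCR, fluorescent labelling, HpaI digestion and capillary electrophoresis; bidirectional fitting versus DMSO baseline.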

[12] = ATG_GRE_CIS: Attagene CIS-FACTORIAL HepG2 Assay for human Glucocorticoid Response Elements (GRE) (AID 2282947); conditions: HepG2 GRE cis-reporter, Attagene multiplex mRNA; actives raise or lower the signal
In short: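 Reporter transcripts read by RT-PCR with capillary electrophoresis fluorescence after a 24 h chemical exposure of HepG2 cells transiently transfected with multiple cis-element reporter units. Gain or loss fitted against DMSO.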

[13] = ATG_ISRE_CIS: Attagene CIS-FACTORIAL HepG2 Assay for human Interferon Regulatory Factor 1 (IRF1) binding to an Interferon-Stimulated Response Element (ISRE) (AID 2282948); conditions: HepG2 ISRE cis-reporter (Attagene), mRNA transcription readout; actives raise or lower the signal
In short: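 Read-out: fluorescent RT-PCR products resolved by capillary electrophoresis, reporting endogenous transcription factor activity via ISRE-driven reporter mRNA in transfected HepG2 cells dosed for 24 h; gain or loss fitted relative to DMSO.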

[14] = ATG_M_32_CIS: Attagene CIS-FACTORIAL HepG2 Assay for M32 Transcription Factor (Internal Marker) (AID 2282949); conditions: HepG2 Attagene cis-factorial M32 reporter, mRNA; actives raise or lower the signal;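 note: background control marker of the multiplexed CIS panel rather than a real target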
In short: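 HepG2 human liver cells transiently transfected with cis-promoter-driven multiple reporter transcription units, dosed 24 h. Reporter mRNA quantified by RT-PCR, FAM-labelled primer extension, HpaI digest and capillary electrophoresis; bidirectional fit versus DMSO baseline.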

[15] = ATG_M_06_CIS: Attagene CIS-FACTORIAL HepG2 Assay for M06 Transcription Factor (Internal Marker) (AID 2282950); conditions: HepG2 Attagene CIS-FACTORIAL M06 internal marker reporter; actives raise or lower the signal
In short: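 Internal background marker within multiplexed cis-reporter HepG2 system. Cells transiently transfected, dosed 24 h; reporter mRNA measured by RT-PCR, HpaI digestion and capillary electrophoresis. Bidirectional fit relative to DMSO.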

[16] = target: Hypoxia-inducible factor 1-alpha (Homo sapiens) (UniProt Q16665); assay: ATG_HIF1a_CIS: Attagene CIS-FACTORIAL HepG2 Assay for human Hypoxia Inducible Factor 1 (HIF1A) (AID 2282951); conditions: HepG2 Attagene cis-factorial HIF1a reporter transcription; actives raise or lower the signal
In short: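 Dosed 24 h, transfected HepG2 cells yielded total RNA whose reporter transcripts were RT-PCR-amplified and sized by capillary electrophoresis using fluorescent labelling; DMSO defined baseline, with gain and loss of signal both fitted.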

[17] = target: Hepatocyte nuclear factor 6 (Homo sapiens) (UniProt Q9UBC0); assay: ATG_HNF6_CIS: Attagene CIS-FACTORIAL HepG2 Assay for human Hepatocyte Nuclear Factor 6 (HNF6) (AID 2282952); conditions: HepG2 Attagene cis-factorial HNF6 reporter transcription; actives raise or lower the signal
In short: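 Using cis-element reporters in HepG2 liver cells, the assay tracks endogenous factor-driven transcription 24 h post-dosing. Signal comes from 6-FAM-labelled, HpaI-digested RT-PCR fragments, with gain or loss scored against DMSO.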

[18] = target: Heat shock factor protein 1 (Homo sapiens) (UniProt Q00613); assay: ATG_HSE_CIS: Attagene CIS-FACTORIAL HepG2 Assay for human Heat Shock Transcription Factor 1 (HSE) (AID 2282953); conditions: HepG2 HSE cis-reporter, Attagene RNA transcription; actives raise or lower the signal
In short: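 HepG2 cells transfected with cis-promoter reporter units sensing endogenous transcription factor activity; reporter mRNA quantified 24 h post-dose by RT-PCR and capillary electrophoresis of 6-FAM-labelled products. Bidirectional fitting against DMSO.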

[19] = ATG_PBREM_CIS: Attagene CIS-FACTORIAL HepG2 Assay for human Phenobarbital-responsive Enhancer Module (PBREM) (AID 2282955); conditions: HepG2 PBREM cis-reporter, Attagene multiplexed transcription; actives raise or lower the signal
In short: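 Transfected liver-derived HepG2 cells exposed 24 h; PBREM reporter transcript quantified via RT-PCR and capillary electrophoresis, with activity in either direction referenced to DMSO.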

[20] = ATG_MRE_CIS: Attagene CIS-FACTORIAL HepG2 Assay for human Metal Responsive Element (MRE) (AID 2282954); conditions: HepG2 MRE cis-reporter transcription, Attagene multiplex; actives raise or lower the signal
In short: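 Endogenous MRE-dependent transcription read as reporter mRNA in transiently transfected human HepG2 cells at 24 h. RNA reverse-transcribed, PCR-amplified, labelled and resolved by capillary electrophoresis; gain or loss relative to DMSO.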

Sequence of Hepatocyte nuclear factor 3-beta (Homo sapiens) (Q9Y261 whole entry, looked up): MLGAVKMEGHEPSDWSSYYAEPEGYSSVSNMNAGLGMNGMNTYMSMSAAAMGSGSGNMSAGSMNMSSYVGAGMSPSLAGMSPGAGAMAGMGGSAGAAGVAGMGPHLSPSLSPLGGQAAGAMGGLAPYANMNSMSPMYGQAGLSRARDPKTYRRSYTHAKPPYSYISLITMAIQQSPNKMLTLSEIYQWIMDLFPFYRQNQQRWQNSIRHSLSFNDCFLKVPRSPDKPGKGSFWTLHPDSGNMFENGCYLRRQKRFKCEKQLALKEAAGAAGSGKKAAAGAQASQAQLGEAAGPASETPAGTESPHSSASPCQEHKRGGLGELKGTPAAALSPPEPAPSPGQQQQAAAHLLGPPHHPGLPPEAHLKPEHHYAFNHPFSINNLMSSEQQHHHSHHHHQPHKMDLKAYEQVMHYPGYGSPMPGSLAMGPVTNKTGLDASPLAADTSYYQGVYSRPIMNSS
Sequence of Bile acid receptor (Homo sapiens) (Q96RI1 whole entry, looked up): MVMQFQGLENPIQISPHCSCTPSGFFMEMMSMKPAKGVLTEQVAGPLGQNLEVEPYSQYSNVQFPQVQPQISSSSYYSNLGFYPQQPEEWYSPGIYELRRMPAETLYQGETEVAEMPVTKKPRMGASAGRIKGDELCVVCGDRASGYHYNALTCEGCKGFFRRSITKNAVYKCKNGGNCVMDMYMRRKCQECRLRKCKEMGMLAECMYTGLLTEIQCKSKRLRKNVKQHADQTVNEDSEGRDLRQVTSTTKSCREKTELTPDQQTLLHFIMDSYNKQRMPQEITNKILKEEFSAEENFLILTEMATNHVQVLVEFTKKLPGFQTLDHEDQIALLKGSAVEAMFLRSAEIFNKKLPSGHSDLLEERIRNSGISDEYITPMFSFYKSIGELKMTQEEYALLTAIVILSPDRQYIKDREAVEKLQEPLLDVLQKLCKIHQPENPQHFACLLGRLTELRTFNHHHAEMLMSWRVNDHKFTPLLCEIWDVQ
Sequence of Hypoxia-inducible factor 1-alpha (Homo sapiens) (Q16665 whole entry, looked up): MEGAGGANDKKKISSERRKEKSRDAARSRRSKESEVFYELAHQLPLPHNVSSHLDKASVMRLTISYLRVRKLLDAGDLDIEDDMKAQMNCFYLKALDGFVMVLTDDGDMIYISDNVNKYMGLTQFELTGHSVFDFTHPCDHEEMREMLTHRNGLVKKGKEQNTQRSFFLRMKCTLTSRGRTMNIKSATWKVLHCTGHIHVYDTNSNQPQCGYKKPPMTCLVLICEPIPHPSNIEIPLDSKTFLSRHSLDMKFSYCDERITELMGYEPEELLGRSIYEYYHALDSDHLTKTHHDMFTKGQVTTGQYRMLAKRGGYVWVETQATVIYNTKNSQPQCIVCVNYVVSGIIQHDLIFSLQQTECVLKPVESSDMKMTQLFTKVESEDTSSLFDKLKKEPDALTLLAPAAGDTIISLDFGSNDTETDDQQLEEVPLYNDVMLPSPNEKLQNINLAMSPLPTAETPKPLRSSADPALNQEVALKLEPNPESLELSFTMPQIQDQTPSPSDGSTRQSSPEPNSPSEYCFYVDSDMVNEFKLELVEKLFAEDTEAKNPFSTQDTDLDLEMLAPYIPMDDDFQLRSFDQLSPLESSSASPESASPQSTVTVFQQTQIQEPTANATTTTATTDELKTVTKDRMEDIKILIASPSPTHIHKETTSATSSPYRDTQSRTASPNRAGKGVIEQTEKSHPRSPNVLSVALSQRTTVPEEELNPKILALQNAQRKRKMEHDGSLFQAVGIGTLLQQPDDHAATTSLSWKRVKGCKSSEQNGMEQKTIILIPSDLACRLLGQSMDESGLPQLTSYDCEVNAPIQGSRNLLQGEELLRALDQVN
Sequence of Hepatocyte nuclear factor 6 (Homo sapiens) (Q9UBC0 whole entry, looked up, the tested form may be a part): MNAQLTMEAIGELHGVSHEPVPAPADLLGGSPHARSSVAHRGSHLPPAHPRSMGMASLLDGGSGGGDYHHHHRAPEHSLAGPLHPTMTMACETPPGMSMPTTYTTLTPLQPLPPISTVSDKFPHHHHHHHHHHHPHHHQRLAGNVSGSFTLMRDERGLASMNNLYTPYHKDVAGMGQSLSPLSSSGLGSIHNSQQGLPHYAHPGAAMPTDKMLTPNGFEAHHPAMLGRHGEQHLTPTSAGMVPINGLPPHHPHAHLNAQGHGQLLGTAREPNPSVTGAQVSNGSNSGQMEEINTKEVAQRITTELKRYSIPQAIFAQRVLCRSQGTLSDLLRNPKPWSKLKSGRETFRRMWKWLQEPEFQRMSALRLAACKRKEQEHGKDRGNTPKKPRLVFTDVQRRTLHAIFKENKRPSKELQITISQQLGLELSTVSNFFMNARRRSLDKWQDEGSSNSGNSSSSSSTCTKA
Sequence of Heat shock factor protein 1 (Homo sapiens) (Q00613 whole entry, looked up): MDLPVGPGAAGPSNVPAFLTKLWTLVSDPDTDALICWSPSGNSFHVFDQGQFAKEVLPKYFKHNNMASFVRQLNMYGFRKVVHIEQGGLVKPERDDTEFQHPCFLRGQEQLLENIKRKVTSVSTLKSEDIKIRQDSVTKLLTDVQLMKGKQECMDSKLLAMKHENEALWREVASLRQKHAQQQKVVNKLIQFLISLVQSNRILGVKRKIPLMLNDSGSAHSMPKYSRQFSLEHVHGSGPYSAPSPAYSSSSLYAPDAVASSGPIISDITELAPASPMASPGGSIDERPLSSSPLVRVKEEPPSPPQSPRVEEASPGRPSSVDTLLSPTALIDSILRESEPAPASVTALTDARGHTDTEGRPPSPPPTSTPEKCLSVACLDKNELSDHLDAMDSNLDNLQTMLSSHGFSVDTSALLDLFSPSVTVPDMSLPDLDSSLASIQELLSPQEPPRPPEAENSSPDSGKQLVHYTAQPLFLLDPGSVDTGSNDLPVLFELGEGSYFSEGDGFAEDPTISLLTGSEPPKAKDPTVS

With COC(=O)c1c(Cl)c(Cl)c(C(=O)OC)c(Cl)c1Cl the outcome [1] was “inactive”, the outcome [2] was “inactive” and the outcome [3] was “inactive”. The outcome [4] was “inactive”, the outcome [5] was “inactive” and the outcome [6] was “inactive”. The outcome [7] was “inactive”, the outcome [8] was “inactive” and the outcome [9] was “inactive”. For the same molecule, the outcome [10] was “inactive”, the outcome [11] was “inactive” and the outcome [12] was “inactive”. The outcome [13] was “inactive”, the outcome [14] was “inactive” and the outcome [15] was “inactive”. For the same molecule, the outcome [16] was “inactive”, the outcome [17] was “inactive” and the outcome [18] was “inactive”. For the same molecule, the outcome [19] was “inactive”.

With CCOC(=O)COc1ccc2c(c1)CC(NCC(O)c1cccc(Cl)c1)CC2 (stereo not drawn) the outcome [1] was “inactive”, the outcome [2] was “inactive” and the outcome [3] was “inactive”. The outcome [4] was “inactive”, the outcome [5] was “inactive” and the outcome [6] was “inactive”. The outcome [7] was “inactive”, the outcome [8] was “inactive” and the outcome [9] was “inactive”. The outcome [10] was “inactive”, the outcome [13] was “inactive” and the outcome [14] was “inactive”. For the same molecule, the outcome [15] was “inactive”, the AC50 [16] was 33 µM (active) and the outcome [17] was “inactive”. The AC50 [18] was 45.5 µM (active), the outcome [20] was “inactive” and the AC50 [19] was 49.3 µM (active).

For O=c1n(CC2CO2)c(=O)n(CC2CO2)c(=O)n1CC1CO1 (stereo not drawn), the outcome [1] was “inactive”, the outcome [2] was “inactive” and the AC50 [3] was 100 µM (active). The outcome [4] was “inactive”, the outcome [5] was “inactive” and the AC50 [6] was 100 µM (active). For the same molecule, the outcome [7] was “inactive”, the AC50 [8] was 31.7 µM (active) and the outcome [9] was “inactive”. The outcome [10] was “inactive”, the AC50 [12] was 32.7 µM (active) and the outcome [13] was “inactive”. For the same molecule, the outcome [14] was “inactive”, the outcome [15] was “inactive” and the outcome [16] was “inactive”. The outcome [17] was “inactive”, the outcome [18] was “inactive” and the outcome [19] was “inactive”.

With O=C(NS(=O)(=O)/C=C/c1ccccc1)c1ccc(F)cc1Cl the outcome [1] was “inactive”, the outcome [2] was “inactive” and the outcome [3] was “inactive”. The outcome [4] was “inactive”, the outcome [5] was “inactive” and the outcome [6] was “inactive”. For the same molecule, the outcome [7] was “inactive”, the outcome [8] was “inactive” and the outcome [9] was “inactive”. The outcome [10] was “inactive”, the outcome [13] was “inactive” and the outcome [14] was “inactive”. For the same molecule, the outcome [15] was “inactive”, the outcome [16] was “inactive” and the outcome [17] was “inactive”. The outcome [18] was “inactive” and the outcome [19] was “inactive”.

For COc1ccc(-n2nc(C(F)F)cc2-c2ccc(S(C)=O)cc2)cc1 (stereo not drawn), the outcome [1] was “inactive”, the outcome [2] was “inactive” and the outcome [3] was “inactive”. The outcome [4] was “inactive”, the outcome [5] was “inactive” and the outcome [6] was “inactive”. The outcome [7] was “inactive”, the outcome [8] was “inactive” and the outcome [9] was “inactive”. The outcome [10] was “inactive”, the outcome [12] was “inactive” and the outcome [13] was “inactive”. The outcome [14] was “inactive”, the outcome [15] was “inactive” and the outcome [16] was “inactive”. The outcome [17] was “inactive”.

For CC(C)=CCC/C(C)=C/CO, the outcome [1] was “inactive”, the outcome [2] was “inactive” and the outcome [3] was “inactive”. The outcome [4] was “inactive”, the outcome [6] was “inactive” and the outcome [7] was “inactive”. The outcome [8] was “inactive”, the outcome [9] was “inactive” and the outcome [10] was “inactive”. The outcome [11] was “inactive”, the outcome [12] was “inactive” and the outcome [13] was “inactive”. For the same molecule, the outcome [14] was “inactive”, the outcome [15] was “inactive” and the outcome [17] was “inactive”. For the same molecule, the outcome [20] was “inactive”.

With CCOc1cccc(-n2cc(C(=O)N3CCN(c4cc(C(=O)O)c5ccccc5c4)CC3)nc2-c2ccc(C)cc2)c1 the outcome [1] was “inactive”, the outcome [2] was “inactive” and the AC50 [3] was 27.1 µM (active). For the same molecule, the outcome [4] was “inactive”, the outcome [6] was “inactive” and the outcome [7] was “inactive”. The outcome [8] was “inactive”, the outcome [9] was “inactive” and the outcome [10] was “inactive”. For the same molecule, the AC50 [11] was 24.8 µM (active), the outcome [12] was “inactive” and the AC50 [13] was 22.8 µM (active). For the same molecule, the outcome [14] was “inactive”, the outcome [15] was “inactive” and the AC50 [16] was 6.55 µM (active). The outcome [17] was “inactive”, the AC50 [18] was 61.4 µM (active) and the AC50 [20] was 32.3 µM (active). For the same molecule, the outcome [19] was “inactive”.
